Here are results for 1 compound from PubChem BioAssay (NCATS).

Experiment [1] deals with Parathyroid hormone/parathyroid hormone-related peptide receptor (Homo sapiens) (UniProt Q03431). The experiment can be described thus: qHTS for PTHR1 Agonists: Optimization Screen against the NCGC LOPAC library (AID 1347079).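 Further: GloSensor cAMP luminescence in HEK-293 GP2 cells expressing human PTHR1 with IBMX.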 The method, boiled down:
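Agonist readout: GloSensor cAMP luminescence, read after 15 min at room temperature. HEK-293-derived GP2 line carries PTHR1; compounds tested as a titration for 1 hr at 37C in presence of IBMX. M-PTH (1-15) served as control.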
On the technique in general: qHTS replaces the single test concentration by a dilution series.

For experiment [2], the target named is N-terminal Xaa-Pro-Lys N-methyltransferase 1 (Homo sapiens) (UniProt Q9BV86). Briefly: qHTS Assay for Inhibitors of N-terminal methyltransferase 1 (NTMT1): LOPAC validation of the NTMT1 SAHH-coupled ThioGlo3 Assay (AID 1347143).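 Further: SAH from peptide methylation measured as thiol fluorescence via SAHH coupling and ThioGlo3; potency means the concentration at half of the fitted maximal effect; nearly all actives have a fitted effect of over 70% in size.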 The procedure, abridged:
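Inhibition of NTMT1 methylation of peptide SPKRIA is followed by converting SAH with SAHH and labelling the released thiol with ThioGlo3. Plates are read at 340/450nm before and 30 min after reagent addition, both at room temperature.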

The subject of experiment [3] is Zika virus NS2B-NS3 protease (unlinked). Briefly: Optimization of GU AMC qHTS for Zika virus inhibitors: Unlinked NS2B-NS3 protease assay (AID 1347151). Further: potency means the concentration at half of the fitted maximal effect; nearly all actives have a fitted effect of over 80% in size. The procedure, abridged: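 Noncovalent NS2B hydrophilic domain–NS3 protease complex (25 nM final) in 10 mM Tris-HCl pH 8.0, 0.01% Tween 20; AMC substrate, room temperature 15 min (~20% conversion); fluorescence change normalized, 4-parameter Hill fit.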

A short description of experiment [4]: Confirmatory screen GU Rhodamine qHTS for Zika virus inhibitors qHTS (AID 1347157). Further: potency means the concentration at half of the fitted maximal effect; nearly all actives have a fitted effect of over 70% in size. The method, boiled down:
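In dose–response format, inhibition of unlinked protease (25 nM) was measured with 1.5 microM bis-peptide Rhodamine110 substrate. Aprotinin served as the intraplate control.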

Experiment [5] in a line: ZIKV-mCherry secondary qHTS for Zika virus inhibitors (AID 1347158). Further: potency means the concentration at half of the fitted maximal effect. The method, boiled down: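 Vero, 5,000 cells/well, o/n 37 °C; cpd pin-transferred in DMSO; ZIKV-mCherry MOI 1, 48-72 h 37 °C; 32% PFA stock fix, Hoechst; imaged 10x DAPI/mCherry; mCherry+ threshold 450 RFU; % infection.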
Experiment [6] is described as follows: Confirmatory screen NINDS Rhodamine qHTS for Zika virus inhibitors (AID 1347161). Further: potency means the concentration at half of the fitted maximal effect; nearly all actives have a fitted effect of over 60% in size. The procedure, abridged: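 Rhodamine110-peptide cleavage (1.5 µM substrate) by 25 nM linked NS2B-NS3 enzyme at pH 8.0 (Tris, Tween 20), after 15 min RT preincubation with compounds; 15-min fluorescence change normalized to controls and Hill-fitted.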
In experiment [7] the test system is Zika virus NS2B-NS3 protease (linked construct). Briefly: 384 well plate NINDS Rhodamine confirmatory qHTS for Zika virus inhibitors (AID 1347164).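 Further: fluorescence from protease cleavage of Ac-LKRR-rhodamine 110 substrate; top concentration of the series differs between compounds; nearly all actives have a fitted effect of over 65% in size.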 The procedure, abridged:
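Linked NS2B-NS3 protease (final 5, 30 or 60 nM) preincubated ~15 minutes with compounds, then 10 microM Ac-LKRR-Rhodamine 110 added. Fluorescence (485/538 nm) read after 25 minutes at room temperature, normalized to no-enzyme and no-inhibitor controls.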

In experiment [8] the target is Lysine-specific demethylase 5B (Homo sapiens) (UniProt Q9UGL1). Briefly: Optimization screen for KDM5B Histone Demethylases FDH coupled qHTS against the LOPAC library (AID 1347166). The method, boiled down:
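KDM5BDeltaAP (200nM final) preincubated 10 min with compound, then 12.5uM H3K4Me3, 25uM a-ketoglutarate, ascorbate, Fe(II), NAD+ and FDH added; 50mM HEPES pH 7.5, 0.01% Tween-20. NADH fluorescence (340/450 nm) change over 30 min, room temperature.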

Experiment [9] can be described thus: Tertiary RLuc qRT-PCR qHTS assay for Zika virus inhibitors (AID 1347169). Further: top concentration of the series differs between compounds; nearly all actives have a fitted effect of over 55% in size. The method, boiled down:
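Vero cells (1,000/well) infected with recombinant ZIKV-RLuc (Cambodian) at MOI 1-2 after compound addition, 48-72 hrs at 37 degrees C. Live-cell Renilla luciferase substrate added; luminescence read after 1-1.5 hrs.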
A general note: Real-time PCR tracks product formation cycle by cycle.

A short description of experiment [10]: qHTS to identify inhibitors of the type 1 interferon - major histocompatibility complex class I in skeletal muscle: primary screen against the NCATS LOPAC collection (AID 1347405).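 Further: lytic HiBiT luminescence reporting HLA-B protein level.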 The method, boiled down: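 Luminescence from HiBiT fused to endogenous HLA-B in CRISPR-engineered human myoblasts served as the read-out. Cells received 4.0 ng/ml IFN-beta plus compound (seven concentrations, 1:4.3 steps, highest 46 uM final) for 24 hrs before lytic detection.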

The nature of experiment [11]: qHTS for inhibitors of adenylyl cyclases using a fission yeast platform: a pilot screen against the NCATS LOPAC library (AID 1347410). The procedure, abridged: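 S. pombe CHP2027 (AC9-GNAS-PDE4D2) carrying PKA-repressed fbp1-GFP, incubated 18 h at 30C in EMM with LOPAC compounds at up to 57 uM. GFP gain-of-signal read by laser scanning cytometry; DMSO negative control.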

Experiment [12] concerns the target Single-stranded DNA cytosine deaminase (Homo sapiens) (UniProt Q9GZX7). The experiment can be described thus: Validation qHTS assay for inhibitors of Activation Induced Cytidine Deaminase (AID): AID signal (AID 1347429). Further: potency means the concentration at half of the fitted maximal effect. The method, boiled down: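 Fluorescence at 540 nm excitation and 590 nm emission reports ssDNA cytosine deamination by AID, with UDG in the same well. Compound-treated reactions ran 4 hr at room temperature with DJC20/DJC23 substrate, followed by 30 min NaOH treatment.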

Experiment [13] is described as follows: Primary qHTS for inhibitors of La Crosse Virus (LACV) - induced cell death in SH-SY5Y cells (AID 1508616).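 Further: top concentration of the series differs between compounds; higher means more rescue of cells from virus-induced death.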 The method, boiled down:
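Protection against LACV-induced cell death is scored in SH-SY5Y cells exposed to compounds and virus (0.01 MOI) for 6 days. Data normalized to virus-infected DMSO wells and virus-free DMSO wells.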

Experiment [14] is described as follows: Primary qHTS for small molecule stabilizers of the endoplasmic reticulum resident proteome: Secreted ER Calcium Modulated Protein (SERCaMP) assay (AID 1508630). The procedure, abridged:
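GLuc-SERCaMP-expressing SH-SY5Y cells, pretreated 16 h with compound, are challenged with thapsigargin to empty ER calcium stores; after 4 h, coelenterazine is added directly to the medium and luminescence is imaged.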

The target of experiment [15] is Papain (Carica papaya) (UniProt P00784). Briefly: Primary qHTS assay for inhibitors of the protease papain (AID 1645873).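 Further: papain turnover of Z-FR-AMC read as the AMC fluorescence gain over 10 min; potency means the concentration at half of the fitted maximal effect.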
Experiment [16] deals with Rap guanine nucleotide exchange factor 3 (Homo sapiens) (UniProt O95398). The experiment can be described thus: Confirmatory qHTS for antagonist of cAMP-regulated guanine nucleotide exchange factor 3 (EPAC1) (AID 1645880). Further: potency means the concentration at half of the fitted maximal effect; nearly all actives have a fitted effect of over 55% in size. The procedure, abridged: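 Nucleotide exchange uses 100 nM EPAC1, 250 nM RAP1B-BODIPY-GDP and 50 uM GDP, with compounds in a concentration-titration series. After 5 min at room temperature, fluorescence (480 nm ex/540 nm em) is read every 5 min for 30 min. Data are normalized to control ATA and DMSO.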
Sequence of Rap guanine nucleotide exchange factor 3 (Homo sapiens) (O95398 whole entry, looked up): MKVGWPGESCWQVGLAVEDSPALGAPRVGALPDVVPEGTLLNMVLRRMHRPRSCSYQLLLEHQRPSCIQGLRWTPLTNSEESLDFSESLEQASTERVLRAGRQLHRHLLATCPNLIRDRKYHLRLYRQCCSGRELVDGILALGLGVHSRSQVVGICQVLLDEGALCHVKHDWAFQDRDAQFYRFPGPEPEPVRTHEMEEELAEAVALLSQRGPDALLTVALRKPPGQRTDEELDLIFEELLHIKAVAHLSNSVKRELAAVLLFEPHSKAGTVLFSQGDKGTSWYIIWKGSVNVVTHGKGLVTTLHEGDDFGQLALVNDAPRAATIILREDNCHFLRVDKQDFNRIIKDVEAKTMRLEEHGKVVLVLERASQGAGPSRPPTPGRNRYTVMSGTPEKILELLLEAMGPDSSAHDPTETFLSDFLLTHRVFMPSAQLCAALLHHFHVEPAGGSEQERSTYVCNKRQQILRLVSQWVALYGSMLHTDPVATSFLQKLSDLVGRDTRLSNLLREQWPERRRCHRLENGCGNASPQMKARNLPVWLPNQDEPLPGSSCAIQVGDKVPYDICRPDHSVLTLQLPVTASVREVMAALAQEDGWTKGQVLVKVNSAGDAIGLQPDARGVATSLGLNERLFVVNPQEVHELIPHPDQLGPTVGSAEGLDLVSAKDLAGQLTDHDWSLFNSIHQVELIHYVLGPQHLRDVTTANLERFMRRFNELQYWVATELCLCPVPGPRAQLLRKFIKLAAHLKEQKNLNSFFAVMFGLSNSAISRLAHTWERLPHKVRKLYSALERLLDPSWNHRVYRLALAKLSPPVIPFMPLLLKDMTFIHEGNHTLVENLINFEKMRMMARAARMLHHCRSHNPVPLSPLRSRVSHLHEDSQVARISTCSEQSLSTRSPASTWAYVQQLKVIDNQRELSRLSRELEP

For experiment [17] the target is unchanged. Briefly: Confirmatory qHTS for agonist of cAMP-regulated guanine nucleotide exchange factor 3 (EPAC1) (AID 1645881).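 Further: EPAC1 catalysed release of BODIPY-GDP from Rap1B seen as fluorescence loss; nearly all actives have a fitted effect of over 75% in size.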
The target in experiment [18] is Rap guanine nucleotide exchange factor 4 (Homo sapiens) (UniProt Q8WZA2). Briefly: Confirmatory qHTS for agonist of cAMP-regulated guanine nucleotide exchange factor 4 (EPAC2) (AID 1645884).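 Further: nucleotide exchange releases bodipy-GDP from Rap1 and this lowers its fluorescence; nearly all actives have a fitted effect of over 65% in size.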
Sequence of Rap guanine nucleotide exchange factor 4 (Homo sapiens) (Q8WZA2 whole entry, looked up): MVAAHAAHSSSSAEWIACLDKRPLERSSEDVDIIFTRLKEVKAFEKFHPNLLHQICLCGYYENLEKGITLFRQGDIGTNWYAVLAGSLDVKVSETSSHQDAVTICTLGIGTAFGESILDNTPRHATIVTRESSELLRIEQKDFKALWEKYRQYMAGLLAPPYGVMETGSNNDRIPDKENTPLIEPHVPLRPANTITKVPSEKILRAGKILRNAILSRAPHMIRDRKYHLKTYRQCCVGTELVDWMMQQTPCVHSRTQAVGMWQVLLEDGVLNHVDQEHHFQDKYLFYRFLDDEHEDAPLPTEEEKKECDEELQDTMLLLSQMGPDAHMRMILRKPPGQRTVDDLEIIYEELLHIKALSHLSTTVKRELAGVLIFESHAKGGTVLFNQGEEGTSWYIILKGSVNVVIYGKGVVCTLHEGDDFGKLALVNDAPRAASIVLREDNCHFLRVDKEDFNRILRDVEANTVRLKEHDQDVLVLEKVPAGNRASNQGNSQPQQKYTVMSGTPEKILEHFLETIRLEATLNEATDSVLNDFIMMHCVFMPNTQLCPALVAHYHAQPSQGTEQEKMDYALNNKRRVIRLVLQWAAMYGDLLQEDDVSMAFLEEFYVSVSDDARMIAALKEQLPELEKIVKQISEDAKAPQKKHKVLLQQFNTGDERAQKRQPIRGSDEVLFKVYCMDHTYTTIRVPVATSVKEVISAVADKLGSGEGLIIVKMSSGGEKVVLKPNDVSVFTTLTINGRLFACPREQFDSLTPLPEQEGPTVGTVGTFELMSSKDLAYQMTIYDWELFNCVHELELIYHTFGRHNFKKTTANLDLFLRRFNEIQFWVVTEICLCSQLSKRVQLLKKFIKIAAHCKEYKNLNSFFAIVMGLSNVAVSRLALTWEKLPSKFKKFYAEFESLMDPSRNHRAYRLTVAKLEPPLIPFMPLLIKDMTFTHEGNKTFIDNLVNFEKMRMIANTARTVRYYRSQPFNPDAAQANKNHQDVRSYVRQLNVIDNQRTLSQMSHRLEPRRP
The target is the same in experiment [19]. The experiment can be described thus: Confirmatory qHTS for antagonist of cAMP-regulated guanine nucleotide exchange factor 4 (EPAC2) (AID 1645885). Further: potency means the concentration at half of the fitted maximal effect; nearly all actives have a fitted effect of over 25% in size.
The target in experiment [20] is Metallo-beta-lactamase type 2 (Klebsiella pneumoniae) (UniProt C7C422). The experiment can be described thus: qHTS to identify inhibitors of the New Delhi Metallo-beta-lactamase (NDM): assay validation screen against the NCATS LOPAC Collection (AID 1794843). Further: potency means the concentration at half of the fitted maximal effect. The method, boiled down:
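Absorbance at 485 nm from nitrocefin turnover (50 uM solution added), read at plateau, gives the read-out. Compounds in DMSO were incubated first with 2 nM final NDM-1 in pH 7.0 HEPES buffer containing 1 uM ZnSO4 and 0.01% Tween20.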

The target in experiment [21] is Glutathione peroxidase 1 (Homo sapiens) (UniProt P07203). Briefly: Primary qHTS Assay for Inhibitors of Recombinant Selenoprotein Glutathione Peroxidase 1 (GPX1) (AID 1845191). Further: nearly all actives have a fitted effect of over 65% in size. The method, boiled down:
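10 nM GPX1 + cpd, 30 min RT; start w/ 1 mM GSH, 0.5 mM cumene hydroperoxide, 0.5 mM NADPH, 100 nM GR, 0.01% BSA; buffer 50 mM Tris-HCl pH 7.5, 2 mM EDTA, 150 mM NaCl; Fl 340/450, 0 & 15 min.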

The structures appear in SMILES notation. Unmarked numbers belong to inactive results. Inconclusive results are not listed. Calls of active or inactive are those of the source. The call rests on the fitted dose curve; in most records, active means well fitted curve in the direction sought with a large enough effect; inconclusive means small, poorly fitted or top-dose-only effect, or another doubt; inactive means no such curve, though single readings can be large; an effect the other way counts as inactive or inconclusive.

Sequence of Parathyroid hormone/parathyroid hormone-related peptide receptor (Homo sapiens) (Q03431 whole entry, looked up): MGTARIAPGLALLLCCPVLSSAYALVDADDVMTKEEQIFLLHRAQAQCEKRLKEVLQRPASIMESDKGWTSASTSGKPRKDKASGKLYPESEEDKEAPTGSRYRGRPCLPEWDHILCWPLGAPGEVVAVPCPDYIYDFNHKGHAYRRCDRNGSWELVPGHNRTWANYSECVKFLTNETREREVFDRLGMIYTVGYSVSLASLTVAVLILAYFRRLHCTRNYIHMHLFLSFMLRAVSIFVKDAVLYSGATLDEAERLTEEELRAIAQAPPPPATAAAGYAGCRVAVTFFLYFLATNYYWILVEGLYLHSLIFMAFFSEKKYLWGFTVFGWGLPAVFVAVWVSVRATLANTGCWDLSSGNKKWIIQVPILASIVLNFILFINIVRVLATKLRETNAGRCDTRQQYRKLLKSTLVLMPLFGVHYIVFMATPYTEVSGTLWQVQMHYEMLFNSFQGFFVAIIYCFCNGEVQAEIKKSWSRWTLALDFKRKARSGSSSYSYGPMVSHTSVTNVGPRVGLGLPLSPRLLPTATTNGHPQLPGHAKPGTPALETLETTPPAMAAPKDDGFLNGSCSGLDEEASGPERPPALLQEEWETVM
Sequence of N-terminal Xaa-Pro-Lys N-methyltransferase 1 (Homo sapiens) (Q9BV86 whole entry, looked up): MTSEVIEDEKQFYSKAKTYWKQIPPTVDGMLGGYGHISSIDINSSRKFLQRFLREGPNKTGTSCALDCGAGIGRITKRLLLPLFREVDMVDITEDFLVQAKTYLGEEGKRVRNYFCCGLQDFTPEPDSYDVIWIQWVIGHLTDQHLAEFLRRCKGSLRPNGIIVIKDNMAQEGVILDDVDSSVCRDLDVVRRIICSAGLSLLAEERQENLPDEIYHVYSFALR
Sequence of Glutathione peroxidase 1 (Homo sapiens) (P07203 whole entry, looked up): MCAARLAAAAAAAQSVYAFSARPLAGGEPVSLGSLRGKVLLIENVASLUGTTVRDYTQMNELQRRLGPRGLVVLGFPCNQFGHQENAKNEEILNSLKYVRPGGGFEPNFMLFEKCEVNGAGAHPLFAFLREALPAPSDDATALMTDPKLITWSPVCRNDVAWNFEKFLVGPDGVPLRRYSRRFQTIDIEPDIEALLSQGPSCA
Sequence of Lysine-specific demethylase 5B (Homo sapiens) (Q9UGL1 whole entry, looked up): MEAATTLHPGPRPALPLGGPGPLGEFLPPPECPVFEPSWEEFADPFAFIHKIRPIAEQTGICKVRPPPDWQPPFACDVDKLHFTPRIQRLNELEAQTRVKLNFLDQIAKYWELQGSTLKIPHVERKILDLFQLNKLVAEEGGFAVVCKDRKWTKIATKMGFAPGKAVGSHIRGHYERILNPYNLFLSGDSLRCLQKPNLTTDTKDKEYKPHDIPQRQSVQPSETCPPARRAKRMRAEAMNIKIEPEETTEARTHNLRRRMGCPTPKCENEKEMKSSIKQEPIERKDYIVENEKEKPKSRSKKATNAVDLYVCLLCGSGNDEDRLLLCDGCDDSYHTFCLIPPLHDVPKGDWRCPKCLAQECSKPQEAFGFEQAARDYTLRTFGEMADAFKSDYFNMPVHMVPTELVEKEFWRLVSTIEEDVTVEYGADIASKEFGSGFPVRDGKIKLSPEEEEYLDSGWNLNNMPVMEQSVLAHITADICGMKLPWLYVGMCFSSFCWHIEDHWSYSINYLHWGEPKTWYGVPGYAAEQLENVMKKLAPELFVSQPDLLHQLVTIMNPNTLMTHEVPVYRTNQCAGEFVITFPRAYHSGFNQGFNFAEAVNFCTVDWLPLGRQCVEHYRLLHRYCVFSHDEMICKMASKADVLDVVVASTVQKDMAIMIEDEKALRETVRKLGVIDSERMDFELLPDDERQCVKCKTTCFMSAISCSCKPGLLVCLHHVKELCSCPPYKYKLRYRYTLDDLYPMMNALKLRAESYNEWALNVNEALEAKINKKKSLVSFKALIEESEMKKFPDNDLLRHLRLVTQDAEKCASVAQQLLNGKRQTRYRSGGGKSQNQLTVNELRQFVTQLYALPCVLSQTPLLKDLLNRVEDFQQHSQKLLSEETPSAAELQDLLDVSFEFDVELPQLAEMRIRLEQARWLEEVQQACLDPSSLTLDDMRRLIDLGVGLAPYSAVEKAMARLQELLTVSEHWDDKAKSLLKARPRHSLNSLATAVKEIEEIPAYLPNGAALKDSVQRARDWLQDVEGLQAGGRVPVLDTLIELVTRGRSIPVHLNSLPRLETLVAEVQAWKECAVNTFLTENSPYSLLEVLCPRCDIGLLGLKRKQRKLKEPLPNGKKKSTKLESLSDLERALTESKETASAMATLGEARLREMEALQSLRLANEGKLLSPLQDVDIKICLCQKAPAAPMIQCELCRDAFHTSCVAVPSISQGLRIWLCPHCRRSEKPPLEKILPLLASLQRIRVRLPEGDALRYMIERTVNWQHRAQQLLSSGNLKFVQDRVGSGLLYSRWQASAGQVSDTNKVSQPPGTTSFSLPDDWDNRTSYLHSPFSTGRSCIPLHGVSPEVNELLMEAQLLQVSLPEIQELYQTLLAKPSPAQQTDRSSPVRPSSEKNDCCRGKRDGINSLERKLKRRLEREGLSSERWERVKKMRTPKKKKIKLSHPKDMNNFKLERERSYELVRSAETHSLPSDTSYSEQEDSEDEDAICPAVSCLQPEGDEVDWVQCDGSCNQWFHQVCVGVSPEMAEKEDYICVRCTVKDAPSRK
Sequence of Metallo-beta-lactamase type 2 (Klebsiella pneumoniae) (C7C422 whole entry, looked up): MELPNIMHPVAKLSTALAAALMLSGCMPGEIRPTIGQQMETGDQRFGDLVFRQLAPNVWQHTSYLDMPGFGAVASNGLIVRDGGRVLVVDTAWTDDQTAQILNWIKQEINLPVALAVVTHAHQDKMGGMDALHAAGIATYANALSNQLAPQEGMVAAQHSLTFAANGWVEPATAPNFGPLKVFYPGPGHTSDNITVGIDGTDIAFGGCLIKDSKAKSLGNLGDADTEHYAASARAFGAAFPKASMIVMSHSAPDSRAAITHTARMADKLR
Sequence of Single-stranded DNA cytosine deaminase (Homo sapiens) (Q9GZX7 whole entry, looked up): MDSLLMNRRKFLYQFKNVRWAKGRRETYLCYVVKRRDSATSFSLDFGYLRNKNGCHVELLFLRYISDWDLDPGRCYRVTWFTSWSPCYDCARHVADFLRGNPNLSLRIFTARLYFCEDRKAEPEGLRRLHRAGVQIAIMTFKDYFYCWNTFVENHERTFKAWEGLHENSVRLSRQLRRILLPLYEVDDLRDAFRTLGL

Turning to `Nc1c(S(=O)(=O)O)cc(Nc2ccc(Nc3nc(Cl)nc(Nc4ccc(S(=O)(=O)O)cc4)n3)c(S(=O)(=O)O)c2)c2c1C(=O)c1ccccc1C2=O`, the compound was called inactive in experiment [1], in [8], in experiment [11], in [13], in [17] and in experiment [18]. Moreover, the Potency in experiment [2] was 44.7 µM (active); in experiment [3], 10.6 µM (active); in [4], 2.24 µM (active); in experiment [5], 8.91 µM (active); in [6] it was 2 µM (active); in [12], 28.2 µM (active). Also, the Potency in experiment [15] was 1.78 µM (active); in [16] it was 9.93 µM (active); in [19], 22.1 µM (active); in experiment [20], 0.631 µM (active). Besides, the Potency entry in experiment [7], in experiment [9], in [10], in [14] and in experiment [21] was “inactive” throughout.
